The source of these data is PubChem BioAssay.

Values joined by “and” are separate entries in the source; they are usually repeats but may differ in a detail not shown here. Equal entries are not always repeated. Some structures have more than one record in an assay (separate samples or runs), and their calls can disagree. Active and inactive are the calls of the source.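 Rule for the calls, unless noted: active = inhibition at or above 50% relative to wild type and mutant plate controls; inactive = inhibition below 50%.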

Experiment [1] is described as follows: inhibitors of TNFa-induced NFkB p65 translocation, primary screen, imaging, HUVEC, MLSMR starter and 10KST1 sets (AID 438;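 active = inhibition above 20% together with a positive visual image hit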;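 note: compound added about 3h40 before a 20 min TNFalpha stimulation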;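 for inhibition: signal is the nuclear over cytoplasmic p65 intensity ratio per well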). The following applies: HUVEC TNFa-induced p65 nuclear translocation; cell count: measured here: nuclei count (cytotoxicity indicator), at 2.08 µM; inhibition: at 2 µM, stronger effect = higher value, 0% TNFa-plus-vehicle, 100% no-TNFa wells.
Experiment [2] can be described thus: inhibitors of mutant huntingtin aggregation, primary screen, imaging, exon1htt(103Q)mCFP cells, high-content imaging (AID 483;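 active = visual image review flags a hit and inhibition of aggregation exceeds 20%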;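 note: compound exposure lasted 3 days before fixation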;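 for nuclei count: percent of the per-plate median nuclei count of sample wells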). To be noted: exon1htt(103Q)mCFP cell line, aggregate imaging, at 2 µM; inhibition of aggregation: stronger effect = higher value; nuclei count: measured here: cell count, toxicity.
A short description of experiment [3]: inhibitors of E-selectin induction by TNFa, primary screen, imaging, HUVEC, immunofluorescence, MLSMR starter and 10KST1 sets (AID 487;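 active = visually confirmed hit in the image check and inhibition above 20%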;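 for inhibition: signal is fraction of cell area covered by stained E-selectin grains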;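 for nuclei count: 100% = median nuclei count of all wells on the same plate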). To be noted: HUVEC TNFalpha-induced E-selectin immunofluorescence imaging, at 2 µM; inhibition: stronger effect = higher value; nuclei count: measured here: cell number, toxicity.
A short description of experiment [4]: DUSP6 inhibitors restoring Erk phosphorylation by chemical complementation, primary imaging in DUSP6-transfected HeLa (AID 609;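 active = compounds giving at least 50% inhibition in the cell-based MKP-3 phosphatase rescue imaging test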;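 for inhibition: phospho-Erk level distribution per well compared with pooled transfected vehicle control wells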). The following applies: HeLa MKP-3 transfected, phospho-Erk imaging KS statistic, at 10 µM, cells stimulated with TPA for 15 min.
For experiment [5], the target named is Dual specificity protein phosphatase 6 (Homo sapiens) (UniProt Q16828). The description is as above. To be noted: HeLa MKP-3 transfected, phospho-Erk imaging KS statistic; at 10 µM; stronger effect = higher value; cells stimulated with TPA for 15 min.
In experiment [6] the target is Voltage-gated potassium channel subunit beta-2 (Rattus norvegicus) (UniProt P62483). As to the kind of experiment: KvBeta enzyme negative modulators, primary screen, biochemical, NADPH fluorescence (AID 622;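 active = fluorescence slope higher than the sample average by over 3 SD, cut at about -0.22 in these data, passing the limit was not always enough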;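 note: slope of raw intensity against log time taken from 70 to 1610 s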). The following applies: recombinant KvBeta, 4-cyanobenzaldehyde reduction, at 10 µM, stronger effect = higher value.
The target is the same in experiment [7]. As to the kind of experiment: KvBeta positive modulators, primary screen, biochemical, NADPH fluorescence (AID 623;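 active = NADPH fluorescence slope more negative than the mean of all samples by about 3 SD, 99.7% confidence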;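 note: fluorescence intensity change per second fitted from 20 to 320 s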). The following applies: Recombinant KvBeta, NADPH fluorescence decrease slope, 10 min; at 10 µM; stronger effect = lower value.
Experiment [8] addresses Alpha-2C adrenergic receptor (Homo sapiens) (UniProt P18825). As to the kind of experiment: modulators of alpha2C/GIRK thallium flux, primary screen, cell-based, HEK293 alpha2C/GIRK1/2 (AID 624;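 active = fluorescence slope after compound addition differing from the mean of all screened samples at 99.7% confidence, in either direction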;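 note: slope of fluorescence ratio to pre-addition baseline per second over 15 to 24 s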). The following applies: thallium flux BTC fluorescence, at 10 µM, actives lie on both sides.
A short description of experiment [9]: inhibitors of larval lipid processing in zebrafish, primary screen, whole organism, PED6 fluorescence, gall bladder and intestine (AID 686;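 active = a full or partial loss of lipid-probe fluorescence in the fish gall bladder, intestine or both, judged by eye; inactive = no fluorescence loss, or compound toxic to the fish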;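 note: larvae 5 to 7 days old with five fish per well; signal comes from phospholipase A2 cleavage of quenched PED6 carried via bile; overnight exposure to compound and PED6 before scoring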). To be noted: Zebrafish larvae PED6 lipid processing, fluorescence scoring; screened at 20 µM (by protocol).
Experiment [10] can be described thus: inhibitors of Chlamydomonas gravitaxis, primary screen, whole organism, Chlamydomonas reinhardtii, WT vs cilia-less mutant, absorbance, 96-well (AID 463189).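 Note: 0% = wild type cc124 cells in DMSO and 100% = ciliumless bld1 mutant cells.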 The following applies: OD600 absorbance, 2 days, at 10 µM, stronger effect = higher value.
A short description of experiment [11]: inhibitors of Sendai virus-induced IRF3 signaling, primary screen, TLR/RLR signaling modifier project, cell-based, Sendai virus stimulus, luciferase, 10K MLSCN set (AID 602276;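 active = inhibition at or above 50% at 10 µM; inactive = inhibition below 50%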;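 note: firefly luciferase from ISG56 promoter only with Renilla not read in this screen; 0% = Sendai virus plus DMSO and 100% = medium plus DMSO without virus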). The following applies: HEK293 RL24 IRF3 luciferase reporter, at 10 µM, stronger effect = higher value.
A short description of experiment [12]: inhibitors of poly I:C-induced TLR3 signaling, primary screen, cell-based, poly I:C stimulus, luciferase, 10K MLSCN set (AID 602277;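 active = inhibition of the reporter signal at or above 50%; inactive = inhibition below 50%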). The following applies: HEK293-TLR3 RL24 IRF3 luciferase reporter, at 10 µM, stronger effect = higher value.
The target of experiment [13] is Muscarinic acetylcholine receptor M4 (Homo sapiens) (UniProt P08173). Put plainly: compounds altering M4/GIRK thallium flux, either direction, primary screen, M4 allosteric agonist project, cell-based, HEK293 M4/GIRK, BTC-AM (AID 625;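 active = fluorescence slope after compound addition differing from the mean of all tested samples at 99.7% confidence, mostly higher but some lower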;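 note: thallium influx through GIRK channels coupled to M4 in HEK293 cells with BTC-AM dye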). To be noted: at 10 µM, actives lie on both sides.
The mark [14] stands for this setting: measured here: cell density z-score.
Setting [15] is: measured here: nuclear c-Myc green intensity z-score.
Setting [16] is: measured here: nuclear pErk red intensity z-score, stronger effect = higher value.

Sequence of Voltage-gated potassium channel subunit beta-2 (Rattus norvegicus) (P62483 whole entry, looked up): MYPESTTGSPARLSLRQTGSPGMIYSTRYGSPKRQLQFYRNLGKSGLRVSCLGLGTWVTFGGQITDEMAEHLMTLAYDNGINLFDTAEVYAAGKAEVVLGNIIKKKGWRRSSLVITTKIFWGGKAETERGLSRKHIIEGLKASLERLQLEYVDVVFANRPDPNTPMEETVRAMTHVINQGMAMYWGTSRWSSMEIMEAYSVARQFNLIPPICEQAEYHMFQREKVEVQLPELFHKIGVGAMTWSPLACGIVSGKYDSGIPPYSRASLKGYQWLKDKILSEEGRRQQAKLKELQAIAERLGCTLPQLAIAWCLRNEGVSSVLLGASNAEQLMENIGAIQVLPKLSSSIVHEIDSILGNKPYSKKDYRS
Sequence of Alpha-2C adrenergic receptor (Homo sapiens) (P18825 whole entry, looked up): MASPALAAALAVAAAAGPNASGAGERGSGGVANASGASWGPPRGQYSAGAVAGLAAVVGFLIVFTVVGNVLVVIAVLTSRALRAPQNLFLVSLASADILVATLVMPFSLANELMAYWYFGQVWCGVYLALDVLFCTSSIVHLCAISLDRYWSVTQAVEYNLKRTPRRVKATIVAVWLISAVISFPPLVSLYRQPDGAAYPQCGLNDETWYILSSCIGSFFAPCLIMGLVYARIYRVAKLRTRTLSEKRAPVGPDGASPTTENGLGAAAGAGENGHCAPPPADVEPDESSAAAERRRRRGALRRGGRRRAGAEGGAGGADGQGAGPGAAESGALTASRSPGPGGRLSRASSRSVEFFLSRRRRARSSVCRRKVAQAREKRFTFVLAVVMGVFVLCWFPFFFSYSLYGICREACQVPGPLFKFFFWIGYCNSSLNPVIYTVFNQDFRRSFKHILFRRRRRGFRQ
Sequence of Dual specificity protein phosphatase 6 (Homo sapiens) (Q16828 whole entry, looked up): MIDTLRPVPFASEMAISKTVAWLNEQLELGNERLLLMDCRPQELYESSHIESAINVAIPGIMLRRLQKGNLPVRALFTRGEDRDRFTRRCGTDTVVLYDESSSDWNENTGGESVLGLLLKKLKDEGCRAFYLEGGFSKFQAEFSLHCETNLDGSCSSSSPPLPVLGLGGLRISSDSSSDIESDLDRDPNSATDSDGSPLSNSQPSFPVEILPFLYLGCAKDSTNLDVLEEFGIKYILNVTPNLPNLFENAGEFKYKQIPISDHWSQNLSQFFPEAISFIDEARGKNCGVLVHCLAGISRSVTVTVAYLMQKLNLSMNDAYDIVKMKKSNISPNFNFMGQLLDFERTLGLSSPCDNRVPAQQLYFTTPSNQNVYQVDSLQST
Sequence of Muscarinic acetylcholine receptor M4 (Homo sapiens) (P08173 whole entry, looked up): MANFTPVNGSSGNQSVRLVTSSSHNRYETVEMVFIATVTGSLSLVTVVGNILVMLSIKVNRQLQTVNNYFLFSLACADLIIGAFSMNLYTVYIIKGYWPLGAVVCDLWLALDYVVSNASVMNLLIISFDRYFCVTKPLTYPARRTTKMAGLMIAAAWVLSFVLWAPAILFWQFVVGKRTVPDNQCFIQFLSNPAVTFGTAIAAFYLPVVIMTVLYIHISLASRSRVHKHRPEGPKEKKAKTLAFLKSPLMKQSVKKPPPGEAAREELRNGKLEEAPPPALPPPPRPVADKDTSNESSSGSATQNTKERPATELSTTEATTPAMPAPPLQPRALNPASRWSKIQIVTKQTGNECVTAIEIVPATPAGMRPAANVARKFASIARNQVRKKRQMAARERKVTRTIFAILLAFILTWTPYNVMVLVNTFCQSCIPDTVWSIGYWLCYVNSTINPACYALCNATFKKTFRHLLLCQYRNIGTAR

As for `NC(CO)C(=O)NNCc1ccc(O)c(O)c1O` (centres undefined), the cell count in [1] was found to be 571. For the same molecule, the inhibition in experiment [1] was -9.9% (inactive); in experiment [3], -52.2% (inactive); in experiment [5] it was 3.45% (inactive); in experiment [10], -0.599% (inactive) and -9.6% (inactive); in [11] it was 8.18% (inactive); in experiment [12], 29.4% (inactive). Further, in [2], the inhibition of aggregation is -16.9% (inactive). For the same molecule, the values for the nuclei count in experiment [2] and in experiment [3] were 117% and 124%, respectively. Further, the z-score in [4] (setting [14]) is 0.364; in [4] (setting [15]), 0.175; in [4] (setting [16]), -0.65. Moreover, the fluorescence slope in experiment [6] was -0.466 (inactive). Further, the NADPH fluorescence slope in experiment [7] was -6.2e-05 (inactive). Besides, the slope in experiment [8] was 0.00539 (inactive). In [9], the molecule was called inactive.
As to `COCCNC(=O)c1c(N)n(CCC2=CCCCC2)c2nc3ccccc3nc12`, the cell count in experiment [1] came to 661. Further, the inhibition is -11.4% (inactive) in experiment [1]; -22.2% (inactive) in experiment [3]; 20.2% (inactive) in experiment [5]; 25.3% (inactive) in [10]; 6.4% (inactive) in experiment [11]; 8.21% (inactive) in experiment [12]. Besides, the inhibition of aggregation in experiment [2] is -0.5% (inactive). The values for the nuclei count in experiment [2] and in experiment [3] were 101% and 149%, respectively. For the same molecule, the z-score in [4] (setting [14]) was 1.39; in experiment [4] (setting [15]), -1.83; in [4] (setting [16]), -0.195. Also, the fluorescence slope in experiment [6] was -0.0792 (inactive); in experiment [13] it was 0.00724 (inactive). For the same molecule, the NADPH fluorescence slope in experiment [7] is -5.5e-06 (inactive). For the same molecule, the slope in experiment [8] is 0.00496 (inactive). In experiment [9], the molecule was classed as inactive.
For `OCCN1CCN(CCCN2c3ccccc3Sc3ccc(Cl)cc32)CC1`, the cell count in experiment [1] was determined as 705. For the same molecule, the inhibition in [1] is -3% (inactive); in experiment [3] it was -112% (inactive); in experiment [5], 3.45% (inactive); in experiment [10], 3.48% (inactive) and 164% (active); in [11] it was 17.3% (inactive); in experiment [12], 40.7% (inactive). The inhibition of aggregation in [2] was -20.6% (inactive). Further, the nuclei count stood at 109% in [2] and 130% in experiment [3]. For the same molecule, the z-score in experiment [4] (setting [14]) is -0.393; in experiment [4] (setting [15]), 0.625; in [4] (setting [16]), 2.66. In [6], the fluorescence slope was -0.46 (inactive). Also, the NADPH fluorescence slope in experiment [7] was -5.7e-05 (inactive). For the same molecule, the slope in [8] was 0.0036 (inactive). Besides, in experiment [9], the call was inactive.
For `CC1(C)Cc2c(c(N3CCOCC3)nc3sc(C#N)c(N)c23)CS1`, the cell count in [1] came out at 626. For the same molecule, the inhibition in experiment [1] is -0.4% (inactive); in [3], -68.9% (inactive); in experiment [5] it was 5.42% (inactive); in experiment [10], 21.2% (inactive); in experiment [11] it was -2.57% (inactive); in [12] it was 16.1% (inactive). In experiment [2], the inhibition of aggregation was -6.4% (inactive). The nuclei count in experiment [2] is 114%; in experiment [3], 120%. For the same molecule, the z-score in [4] (setting [14]) was -0.238; in experiment [4] (setting [15]), -0.405; in [4] (setting [16]), 0.382. Besides, in [6], the fluorescence slope is -0.0293 (active). In addition, the NADPH fluorescence slope in experiment [7] is -1.7e-06 (inactive). For the same molecule, the slope in experiment [8] is 0.00535 (inactive). For the same molecule, in [9], the call was inactive.
Turning to `Oc1c(I)cc(I)c2cccnc12`, the cell count in experiment [1] was 615. The inhibition in experiment [1] was -0.5% (inactive); in [3] it was -79.9% (inactive); in [5], -11.9% (inactive); in experiment [10], 2.25% (inactive); in [11], 12.4% (inactive); in experiment [12], 30.5% (inactive). In addition, in experiment [2], the inhibition of aggregation is -10.9% (inactive). Also, the nuclei count is 110% in experiment [2] and 121% in experiment [3]. Further, the results for the z-score in experiment [4] (setting [14]), in experiment [4] (setting [15]) and in [4] (setting [16]) were -0.0594, -1.99 and 1.27, respectively. In addition, the fluorescence slope in experiment [6] was -0.436 (inactive). For the same molecule, in [7], the NADPH fluorescence slope was 7.6e-06 (inactive). For the same molecule, the slope in [8] was 0.00528 (inactive). Moreover, the outcome in experiment [9] was inactive.
In the case of `CCOC(=O)CSC1=C(C#N)C(c2ccc3c(c2)OCO3)CC(=O)N1` (centres undefined), the cell count in experiment [1] is 562. Further, the inhibition is -1.1% (inactive) in experiment [1]; -43.4% (inactive) in experiment [3]; 3.66% (inactive) in experiment [5]; 14.3% (inactive) in [10]; 36.8% (inactive) in experiment [11]; 34.7% (inactive) in experiment [12]. Also, the inhibition of aggregation in experiment [2] is -16.1% (inactive). The nuclei count in experiment [2] was 82.2%; in [3], 80.7%. Moreover, the z-score in experiment [4] (setting [14]) is -0.992; in experiment [4] (setting [15]), 0.745; in experiment [4] (setting [16]), 0.964. Also, the fluorescence slope in experiment [6] is -0.471 (inactive). Besides, the NADPH fluorescence slope in experiment [7] is -0.000313 (inactive). Moreover, the slope in experiment [8] was 0.00534 (inactive). Besides, in [9], the molecule was classed as inactive.
On to `COc1cccc(Cn2c(OCC3CCCO3)nc3c2c(=O)n(C)c(=O)n3C)c1` (centres undefined), for which the cell count in experiment [1] amounted to 411. In addition, the inhibition in experiment [1] was -13.3% (inactive); in [3], -83.9% (inactive); in experiment [5] it was -7.28% (inactive); in experiment [10], 0.777% (inactive); in [11], 17.3% (inactive); in experiment [12] it was 17.8% (inactive). In addition, the inhibition of aggregation in experiment [2] is 1.3% (inactive). Further, the nuclei count in experiment [2] came to 104%; in experiment [3], 153%. Moreover, the z-score in experiment [4] (setting [14]) was -0.111; in experiment [4] (setting [15]), 0.171; in experiment [4] (setting [16]) it was 0.516. The fluorescence slope in experiment [6] is -0.377 (inactive). For the same molecule, the NADPH fluorescence slope in experiment [7] is -2.5e-05 (inactive). The slope in [8] is 0.00528 (inactive). In addition, the outcome in experiment [9] was inactive.
Turning to `Cc1onc(-c2ccccc2)c1C(=O)N[C@@H]1C(=O)N2[C@@H]1SC(C)(C)[C@@H]2C(=O)O`, the cell count in experiment [1] came out at 638. For the same molecule, the inhibition in [1] was -3.4% (inactive); in experiment [3] it was -91.9% (inactive); in experiment [5], 25.1% (inactive); in experiment [10] it was -11.8% (inactive); in experiment [11], -2.42% (inactive); in experiment [12] it was 27.7% (inactive). Further, the inhibition of aggregation in [2] is -5% (inactive). Besides, the nuclei count in experiment [2] stood at 102%; in experiment [3] it was 126%. In addition, the z-score in experiment [4] (setting [14]) was -0.0512; in [4] (setting [15]), -0.454; in experiment [4] (setting [16]) it was 0.656. In addition, the fluorescence slope in experiment [6] is -0.532 (inactive). Further, the NADPH fluorescence slope in [7] was -4.6e-05 (inactive). In addition, the slope in experiment [8] was 0.00473 (inactive). Moreover, in [9], the molecule was classed as inactive.
Consider `c1cncc(-c2nnc3sc(-c4ccco4)nn23)c1`, for which, in experiment [1], the cell count came to 535. In addition, the inhibition in [1] is 0.4% (inactive); in experiment [3], -81.8% (inactive); in experiment [5], -2.47% (inactive); in [10], 1.41% (inactive); in experiment [11] it was 13.2% (inactive); in experiment [12], -2.28% (inactive). In addition, in experiment [2], the inhibition of aggregation is 3.4% (inactive). The nuclei count is 94.2% in [2] and 105% in experiment [3]. Moreover, the z-score in experiment [4] (setting [14]) is 0.315; in experiment [4] (setting [15]) it was -1.33; in experiment [4] (setting [16]), 1.09. The fluorescence slope in experiment [6] is -0.476 (inactive). Besides, in experiment [7], the NADPH fluorescence slope is -8.1e-06 (inactive). In experiment [8], the slope is 0.00677 (inactive). Besides, the molecule was classed as inactive in experiment [9].
